Screens: PubChem BioAssay, The Scripps Research Institute Molecular Screening Center
M4 ag – human M4 muscarinic receptor agonists, primary screen, CHO-K1 cells, Fluo-8 calcium fluorescence; CHO-K1 hM4/Gqi5; vehicle 0%, full acetylcholine response 100%; activation, % at 3 µM; actives 0.14% (n = 360,000); Muscarinic acetylcholine receptor M4 (Homo sapiens), P08173;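 active = activation above the run mean over all test wells plus 3 SD, cut at about 32% in these data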;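 also: peak over basal fluorescence ratio per well then scaled between controls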
Target sequence (P08173 whole entry, looked up): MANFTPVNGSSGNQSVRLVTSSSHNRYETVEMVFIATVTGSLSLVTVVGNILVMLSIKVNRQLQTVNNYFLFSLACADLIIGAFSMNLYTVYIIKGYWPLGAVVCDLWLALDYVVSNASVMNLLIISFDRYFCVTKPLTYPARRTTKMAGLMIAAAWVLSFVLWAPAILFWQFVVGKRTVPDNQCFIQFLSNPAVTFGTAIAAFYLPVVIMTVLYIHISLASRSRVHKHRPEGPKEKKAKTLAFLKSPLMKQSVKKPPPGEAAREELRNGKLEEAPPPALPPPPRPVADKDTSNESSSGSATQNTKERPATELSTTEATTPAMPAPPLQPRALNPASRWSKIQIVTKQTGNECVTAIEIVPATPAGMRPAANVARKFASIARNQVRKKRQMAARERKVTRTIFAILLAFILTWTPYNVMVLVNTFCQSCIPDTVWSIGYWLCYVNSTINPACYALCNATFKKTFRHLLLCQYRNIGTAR
M4 PAM – human M4 muscarinic receptor positive allosteric modulators, primary screen, CHO-K1 cells, Fluo-8 calcium fluorescence; CHO-K1 hM4/Gqi5, ACh EC20; 0% = ACh EC20, 100% = maximal ACh; activation, % at 3 µM; actives 0.4% (n = 360,000);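 active = activation above its plate's cutoff, the mean activation of sample wells plus 3 SD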
CHRM4 antagonist – human M4 muscarinic receptor antagonists, primary screen, CHO cells, Fluo-8 calcium fluorescence. Muscarinic acetylcholine receptor M4 (Homo sapiens), P08173. inhibition, % at 3 µM. CHO-hM4 cells, ACh EC80. AID 624125, 2012. actives 0.73% (n = 360,000);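 active = inhibition above its plate's cutoff, the mean inhibition of sample wells plus 3 SD, cut at about 27% in these data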
M1 ag parental – counter-screen for M1 agonists: effect in parental CHO-K1 cells; Fluo-8 calcium fluorescence; scaled to maximal ATP response, vehicle zero; activation, % at 3 µM; actives 0.48% (n = 360,000); in the data active = activation above about 15%;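 also: untransfected CHO-K1 host cells lacking M1 receptor as counterscreen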
CHO-K1 Ca antag – nonselective inhibitor or artifact in parental CHO-K1 cells | ATP-induced calcium, Fluo-8 fluorescence | inhibition, % at 3 µM | actives 0.6% (n = 360,000);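 active = inhibition above a per-plate cutoff, the plate's mean sample inhibition plus 3 SD, cut at about 24% in these data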
CHO-K1 Ca PAM – nonselective calcium activators in parental CHO-K1 cells, primary screen, counter-screen for M1 PAM project, cell-based, Fluo-8 calcium fluorescence, full deck, 1536-well; actives 0.02% (n = 360,000); AID 602247, 2012; ATP EC20; 0% at ATP EC20, 100% at ATP max; activation, % at 3 µM;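 active = activation above the run cutoff, the mean activation of all test compounds plus 3 SD, cut at about 40% in these data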;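 also: peak over basal fluorescence ratio in a 140 s read after ATP addition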
Large screens that a line does not name were inactive. The list is not random: actives were taken first. Their share in the collection is about 2%.

O=C(COC(=O)C12CC3CC(CC(O)(C3)C1)C2)Nc1ccc(Cl)cc1F	none
c1ccc(-c2csc3ncnc(NCCCN4CCOCC4)c23)cc1	none
O=C(CN1CCN(c2nc(-c3ccccc3)cs2)CC1)NNC(=O)c1ccc(Br)cc1	none
N#Cc1c(N)n(Cc2ccccc2)c(=O)c2cc([N+](=O)[O-])ccc12	none
COc1ccc(/C=C/C(=O)OCC(=O)Nc2cccc(C(C)=O)c2)cc1	none
Cc1cccc(C)c1OCC(O)Cn1ccnc1C (stereo not drawn)	CHO-K1 Ca antag 25.6
COc1ccc(C(=O)C2CCCN(Cc3cnc(N4CCOCC4)s3)C2)c(OC)c1 (stereo not drawn)	none
CCCOc1ccc(N2C(=O)C3ON(c4ccccc4)C(CCC)C3C2=O)cc1 (stereo not drawn)	none
CC1CCC(C(C)C)C(OC(=O)Cn2c(-c3ccccc3)[n+](C)c3ccccc32)C1 (stereo not drawn)	none
CC[N+](C)(CC)CCC(c1ccccc1)C1CCCCC1 (stereo not drawn)	CHRM4 antagonist 97
CCN(CC(=O)Nc1cc(S(=O)(=O)N2CCCCC2)ccc1Cl)Cc1ccccc1	CHO-K1 Ca antag 36
CCOc1cc(-c2nc3ccccc3s2)ccc1O	CHRM4 antagonist 31
COc1ccc(OC)c(NC(=O)C2C3C=CC(C3)C2C(=O)NCc2cccnc2)c1 (stereo not drawn)	none
CCc1nc(SCC(=O)c2cccs2)c2oc3ccccc3c2n1	CHO-K1 Ca antag 26.2
CC(=O)n1cc([C@H]2C=C(C(N)=O)O[C@@H](OCc3ccc(CO)cc3)C2)c2ccccc21	M4 ag 34.2, M1 ag parental 19.8
CCOc1ccccc1NC(=O)Cn1c(=O)sc2ccccc21	none
COc1ccc(/C=C2\CCCC3C2=NN(C(=O)c2scnc2C)C3c2ccc(OC)c(OC)c2)cc1OC (stereo not drawn)	M1 ag parental 19
Cc1cc(C(=O)CN2C(=O)NC(C)(c3cc(F)ccc3F)C2=O)c(C)n1C1CC1 (stereo not drawn)	none
CCn1cc(S(=O)(=O)NCc2ccc3c(c2)OCO3)cn1	none
CC(OC(=O)CN1C(=O)NC(C)(C)C1=O)C(=O)c1ccccc1 (stereo not drawn)	none
CC(C)Oc1ccc(S(=O)(=O)N2CCCCC2)cc1NC(=O)CN1C(=O)NC2(CCCC2)C1=O	none
O=[N+]([O-])c1ccccc1CSc1nc2ccccc2o1	none
CCOc1ccc(-n2nnc3c(=O)n(CC(=O)N4CCCc5ccccc54)cnc32)cc1	CHRM4 antagonist 88
O=C(Nc1cccnc1)Nc1cc(Cl)cc(Cl)c1	CHO-K1 Ca antag 36.9
CCCCc1c(-c2cccc(OC)c2)ncn1CCc1ccccc1OC	CHRM4 antagonist 41
CC1(C(=O)Nc2ccc3ccccc3c2)CCC(=O)N1CC(F)(F)F (stereo not drawn)	CHO-K1 Ca antag 32.0
Cc1cc(C(=O)CN2C(=O)NC3(CCCCC3)C2=O)c(C)n1Cc1ccco1	none
O=C(c1cc2sccc2n1Cc1ccccc1)N1CCN(c2nc3ccccc3s2)CC1	CHRM4 antagonist 27
CCCC[n+]1ccn(C2=C([O-])c3ccccc3C(=O)/C2=N\S(=O)(=O)c2ccccc2)c1	none
CC[n+]1c(/C=C/N(C)c2ccccc2)n(-c2ccccc2)c2ccc(-c3nc4ccccc4s3)cc21	CHRM4 antagonist 58, CHO-K1 Ca antag 34
O=C(c1ccc(COc2ccc(Cl)cc2)o1)N1CCN(Cc2ccc3c(c2)OCO3)CC1	none
COc1ccc(CCNC(=O)c2ccc(CS(=O)(=O)Cc3ccc(C)cc3)o2)cc1OC	M1 ag parental 15
COC(=O)c1ccc(CN2CCC(CO)(Cc3cccc(OC)c3)CC2)cc1	none
CCN(Cc1ccc(OC)c(F)c1)C(C)C(=O)Nc1ccc(S(=O)(=O)N2CCCC2)cc1 (stereo not drawn)	none
COc1ccccc1NC(=S)N(Cc1ccccn1)Cc1ccccc1Cl	CHO-K1 Ca antag 36.1
Cn1cccc1C(=O)OCc1cc(-c2ccco2)on1	none
CCC(c1nnnn1Cc1ccc(OC)cc1)N1CCN(c2ccc(OC)cc2)CC1 (stereo not drawn)	CHO-K1 Ca antag 25.4
Cc1ccc(Cl)cc1N1CCN(C(=O)CCS(=O)(=O)c2ccc3c(c2)NC(=O)CO3)CC1	M1 ag parental 15.5
Cc1cc(=O)oc2cc(OC(=O)c3ccccc3)ccc12	none
CCCc1c(-c2ccc(Cl)cc2)ncn1Cc1ccccc1OC	M1 ag parental 16
CCCCc1nc(NCCN2CCOCC2)c(C#N)c2c1COC(C)(C)C2	CHO-K1 Ca antag 25
O=C(Cn1nc([N+](=O)[O-])nc1Br)NC(c1ccccc1)c1ccccc1	CHRM4 antagonist 30
CC(C)N1CCc2c(sc(NC(=O)c3ccc(C(=O)c4ccccc4)cc3)c2C(N)=O)C1	none
COc1ccc(C(=O)Nc2ccccc2Cc2ccccc2)c(OC)c1	CHO-K1 Ca PAM 52
C=CCNC(=O)/C(=C/c1cccc([N+](=O)[O-])c1)NC(=O)c1ccco1	M1 ag parental 15
CCc1nnc2sc(-c3ccc(NC(=O)c4ccco4)cc3)nn12	none
Cc1ccccc1C(=O)NNC1CC(=O)N(c2ccc3c(c2)OCCO3)C1=O (stereo not drawn)	CHO-K1 Ca antag 28
CCN1/C(=C/C=C/C=C/C=C/c2sc3ccccc3[n+]2CC)Sc2ccccc21	none
Oc1ccc(C[C@H]2CN([C@@H](Cc3ccc(O)cc3)CN3CCC[C@@H]3CN3C(=S)NC[C@@H]3Cc3ccccc3)C(=S)N2CCc2ccccc2)cc1	CHO-K1 Ca antag 34.1
CC1CC(C)CN(S(=O)(=O)c2ccc(NC(=O)C3COc4ccccc4O3)cc2)C1 (stereo not drawn)	none
O=C(Cn1c(=O)sc2ccccc21)Nc1ccc(O)cc1	M4 PAM 24
CCN(CC)CCCN(C(=O)c1ccc(Br)cc1)c1nc(-c2ccc(OC)cc2)cs1	M4 PAM 46.5
Cc1ccc(Cl)cc1N1CCN(C(=O)CSc2nnc3n2C(C)(C)Cc2ccccc2-3)CC1	CHRM4 antagonist 33
CCOc1ccc(N(CC(=O)NC2CC3CCC2C3)S(=O)(=O)c2ccccc2)cc1 (stereo not drawn)	none
CN(Cc1ccc(F)cc1)C(=O)CN1CCN(S(=O)(=O)c2ccc3c(c2)OCCCO3)CC1	none
C=CCOC(=O)C1=C(C)NC(=S)C(C#N)(CC=C)C1c1ccccc1Cl (stereo not drawn)	M1 ag parental 17
CC1Nc2ncnc(N3CCOCC3)c2N(Cc2ccc(Cl)cc2)C1=O (stereo not drawn)	none
O=C(/C(=C/c1ccc(Cl)cc1)c1nc2ccccc2[nH]1)c1ccccc1	CHRM4 antagonist 38.2
